# Inconclusive results are not listed. A structure can be active in one record and inactive in another. The source made the active and inactive calls. Rule for the calls: active = hit-call score of the fitted dose curve at least 0.9, where 1 is the maximum; inconclusive = response in the unintended direction; inactive = score below 0.9.
# What was measured:
# [1] = target: Cellular tumor antigen p53 (Homo sapiens) (UniProt P04637); test: TOX21_p53_BLA_p3_ratio: Tox21 HCT-116 p53 Agonism Beta-lactamase Assay, Ratio, Phase 3 (AID 2283596)
# Procedure, shortened: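 HCT116 p53-bla cells (4000/well) given compound in DMSO (217-fold dilution) after 5 h, incubated 16 h at 37C. CCF4-AM substrate 2 h at room temperature; 460/530 nm emission ratio, gain fitted against DMSO.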
# [2] = TOX21_p53_BLA_p4_viability: Viability Assessment in the Tox21 HCT-116 p53 Agonism Beta-lactamase Assay, Phase 4 (AID 2283597);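 note: hits lower the luminescence signal meaning cytotoxicity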
# Procedure, shortened: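 HCT-116 p53-bla cells, 4000/well, dosed after 5 h attachment and incubated 16 h at 37 °C, 5% CO2. Viability from CellTiter-Glo ATP luminescence after 30 min at room temperature, taken after the beta-lactamase read; loss of signal indicates cytotoxicity.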
# [3] = target: Cellular tumor antigen p53 (Homo sapiens) (UniProt P04637); test: TOX21_p53_BLA_p5_ratio: Tox21 HCT-116 p53 Agonism Beta-lactamase Assay, Ratio, Phase 5 (AID 2283599)
# Procedure, shortened: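 HCT-116 cells carrying a p53-inducible beta-lactamase reporter were seeded at 4000 cells/well and dosed after 5 h with compound in DMSO (217-fold dilution). After 16 h at 37C, CCF4-AM substrate was added for 2 h, and the 460/530 nm emission ratio was scored as gain-of-signal versus DMSO.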
# [4] = TOX21_p53_BLA_p5_viability: Viability Assessment in the Tox21 HCT-116 p53 Agonism Beta-lactamase Assay, Phase 5 (AID 2283600)
# Procedure, shortened: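 HCT-116 p53 beta-lactamase reporter cells, 4000/well, were exposed to compound (pin transfer, 217-fold dilution) for 16 hours at 37C. Cellular ATP was read by CellTiter-Glo luminescence after 30 min at room temperature.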
# [5] = target: Cellular tumor antigen p53 (Homo sapiens) (UniProt P04637); test: TOX21_p53_BLA_p4_ratio: Tox21 HCT-116 p53 Agonism Beta-lactamase Assay, Ratio, Phase 4 (AID 2283601)
# Procedure, shortened: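 HCT116 cells carrying an inducible beta-lactamase reporter were plated at 4000 cells/well, rested 5 h, then exposed to compounds in DMSO (217-fold dilution) for 16 h at 37C. CCF4-AM substrate was loaded 2 h at room temperature; 460/530 nm emission ratio scored gain-of-signal versus DMSO.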
# [6] = Tanguay_ZF_120hpf_YSE_legacy: (Legacy) Oregon State University Tanguay Lab 120 Hour Post-fertilization zebrafish Assay for Yolk Sac Edema (AID 2283634);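 for AC50: actives raise the incidence of yolk sac edema above the DMSO baseline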
# Procedure, shortened: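 Dechorionated Tropical 5D wild-type zebrafish embryos were exposed statically, one per well, from 6 to 120 hpf at 28C in 0.64% DMSO. Yolk sac edema was scored present/absent by brightfield at 120 hpf, and dead embryos were excluded.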
# [7] = Tanguay_ZF_120hpf_AXIS_legacy: (Legacy) Oregon State University Tanguay Lab 120 Hour Post-fertilization zebrafish Assay for Body Axis Malformation (AID 2283635);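 for AC50: potency for an increased fraction of larvae scored with body axis malformation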
# Procedure, shortened: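 Dechorionated wild-type Tropical 5D zebrafish embryos, one per well, statically exposed from 6 hpf to 120 hpf at 28C in 0.64% DMSO final. Body axis malformation scored present/absent by brightfield microscopy at 120 hpf; dead embryos excluded.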
# [8] = Tanguay_ZF_120hpf_EYE_legacy: (Legacy) Oregon State University Tanguay Lab 120 Hour Post-fertilization zebrafish Assay for Eye Malformation (AID 2283636);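 note: binary presence or absence of eye malformation scored by brightfield in 120 hpf larvae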
# Procedure, shortened: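 Dechorionated wild-type Tropical 5D zebrafish embryos were exposed statically from 6 hpf, one per well, to 120 hpf at 28C in sealed, foil-covered plates with 0.64% DMSO. Eye malformation was scored present/absent by brightfield microscopy against DMSO controls.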
# [9] = Tanguay_ZF_120hpf_SNOU_legacy: (Legacy) Oregon State University Tanguay Lab 120 Hour Post-fertilization zebrafish Assay for Snout Malformation (AID 2283637)
# Procedure, shortened: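 Tropical 5D wild-type zebrafish embryos, dechorionated with pronase at 4 hpf, were exposed singly from 6 hpf to 120 hpf statically at 28C in 0.64% DMSO. Snout malformation was scored present/absent by brightfield microscopy, fitted against DMSO.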
# [10] = Tanguay_ZF_120hpf_JAW_legacy: (Legacy) Oregon State University Tanguay Lab 120 Hour Post-fertilization zebrafish Assay for Jaw Malformation (AID 2283638);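 for AC50: active means more embryos with jaw malformation than DMSO controls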
# Procedure, shortened: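 Dechorionated Tropical 5D wild-type zebrafish embryos, one per well, exposed statically from 6 hpf to 120 hpf at 28C in 0.64% DMSO. Jaw malformation was scored by brightfield microscopy as present or absent. It was not scored in dead embryos.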
# [11] = Tanguay_ZF_120hpf_OTIC_legacy: (Legacy) Oregon State University Tanguay Lab 120 Hour Post-fertilization zebrafish Assay for Otic Vesicle Malformation (AID 2283639)
# Procedure, shortened: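 Otic vesicle malformation is read as a yes/no morphology call at 120 hpf. Exposure is static at 28C with 0.64% (vol/vol) DMSO; embryos that die are excluded from non-mortality endpoints.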
# [12] = Tanguay_ZF_120hpf_PE_legacy: (Legacy) Oregon State University Tanguay Lab 120 Hour Post-fertilization zebrafish Assay for Pericardial Edema (AID 2283640);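 for AC50: potency for increased incidence of pericardial edema versus DMSO baseline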
# Procedure, shortened: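 Tropical 5D wild-type zebrafish embryos were statically exposed until 120 hpf at 28C, with 0.64% DMSO final. Pericardial edema was scored by brightfield as present or absent; endpoints were not scored in dead embryos.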
# [13] = Tanguay_ZF_120hpf_BRAI_legacy: (Legacy) Oregon State University Tanguay Lab 120 Hour Post-fertilization zebrafish Assay for Brain Malformation (AID 2283641)
# Procedure, shortened: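 Tropical 5D wild-type zebrafish embryos exposed statically until 120 hpf at 28C, 0.64% DMSO final, sealed and dark. Brain malformation scored present/absent by brightfield at 120 hpf; dead embryos excluded. Trimethyltin chloride 5uM positive control.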
# [14] = Tanguay_ZF_120hpf_SOMI_legacy: (Legacy) Oregon State University Tanguay Lab 120 Hour Post-fertilization zebrafish Assay for Somite Malformation (AID 2283647)
# Procedure, shortened: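 Dechorionated Tropical 5D wild-type zebrafish embryos, one per well from 6 hpf, statically exposed at 28C to 120 hpf in 0.64% DMSO; somite malformation scored present/absent by brightfield; trimethyltin 5 uM positive control; dead embryos not scored.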
# [15] = Tanguay_ZF_120hpf_PFIN_legacy: (Legacy) Oregon State University Tanguay Lab 120 Hour Post-fertilization zebrafish Assay for Pectoral Fin Malformation (AID 2283648);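 note: each larva judged yes or no for fin defect by brightfield with dead larvae skipped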
# Procedure, shortened: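 Tropical 5D wild-type embryos, dechorionated with pronase at 4 hpf, were placed singly in wells at 6 hpf and statically exposed until 120 hpf at 28C, sealed and dark, with 0.64% (vol/vol) final DMSO; pectoral fin malformation scored present/absent.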
# [16] = Tanguay_ZF_120hpf_PIG_legacy: (Legacy) Oregon State University Tanguay Lab 120 Hour Post-fertilization zebrafish Assay for Pigmentation Malformation (AID 2283650)
# Procedure, shortened: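 Tropical 5D wild-type zebrafish embryos, dechorionated with pronase at 4 hpf, were exposed singly from 6 hpf to 120 hpf statically at 28C in sealed, dark plates with 0.64% DMSO; pigmentation scored present/absent by brightfield microscopy, fitted against DMSO.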
# [17] = Tanguay_ZF_120hpf_CIRC_legacy: (Legacy) Oregon State University Tanguay Lab 120 Hour Post-fertilization zebrafish Assay for Circulatory Malformation (AID 2283651)
# Procedure, shortened: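 Using wild-type Tropical 5D zebrafish, we exposed dechorionated embryos from 6 to 120 hpf in embryo medium with 0.64% DMSO. Circulatory defects were scored as present or absent; 5uM trimethyltin chloride served as positive control.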
# [18] = Tanguay_ZF_120hpf_CFIN_legacy: (Legacy) Oregon State University Tanguay Lab 120 Hour Post-fertilization zebrafish Assay for Caudal Fin Malformation (AID 2283649)
# Procedure, shortened: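 Dechorionated Tropical 5D wild-type embryos, one per well from 6 hpf, static exposure to 120 hpf at 28C in 0.64% DMSO. Caudal fin malformation scored by brightfield as present/absent; not scored in dead embryos.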
# Chain of Cellular tumor antigen p53 (Homo sapiens) (P04637 whole entry, looked up): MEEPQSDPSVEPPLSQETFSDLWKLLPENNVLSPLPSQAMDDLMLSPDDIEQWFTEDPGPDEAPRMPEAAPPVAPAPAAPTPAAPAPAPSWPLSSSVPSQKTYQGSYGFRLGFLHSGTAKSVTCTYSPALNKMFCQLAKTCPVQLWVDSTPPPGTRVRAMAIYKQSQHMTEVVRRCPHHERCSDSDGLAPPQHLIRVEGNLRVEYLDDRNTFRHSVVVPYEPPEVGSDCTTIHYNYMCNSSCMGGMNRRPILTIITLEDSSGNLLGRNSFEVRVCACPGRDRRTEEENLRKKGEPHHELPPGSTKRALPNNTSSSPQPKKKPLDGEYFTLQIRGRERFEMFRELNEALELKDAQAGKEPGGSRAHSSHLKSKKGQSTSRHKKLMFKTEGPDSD
compound,measurement,setting,value
Cc1ccc(-c2c(Cl)nc(C#N)n2S(=O)(=O)N(C)C)cc1,AC50,[1],12.1 µM (active)
same,AC50,[2],71.9 µM (active)
same,AC50,[3],20.1 µM (active)
same,outcome,[4],inactive
same,AC50,[5],17.3 µM (active)
same,outcome,[6],inactive
same,outcome,[7],inactive
same,outcome,[8],inactive
same,outcome,[9],inactive
same,outcome,[10],inactive
same,outcome,[11],inactive
same,outcome,[12],inactive
same,outcome,[13],inactive
same,outcome,[14],inactive
same,outcome,[15],inactive
same,outcome,[16],inactive
same,outcome,[17],inactive
C#CCOS(=O)OC1CCCCC1Oc1ccc(C(C)(C)C)cc1 (stereo not given),AC50,[1],2.53 µM (active)
same,outcome,[1],inactive
same,AC50,[2],70.4 µM (active)
same,outcome,[2],inactive
same,outcome,[3],inactive
same,outcome,[4],inactive
same,outcome,[5],inactive
same,outcome,[6],inactive
same,outcome,[7],inactive
same,outcome,[9],inactive
same,outcome,[10],inactive
same,outcome,[11],inactive
same,outcome,[12],inactive
same,outcome,[13],inactive
same,outcome,[14],inactive
same,outcome,[15],inactive
same,outcome,[16],inactive
same,outcome,[17],inactive
Fc1ccc(Oc2ccnc3cc(Cl)cc(Cl)c23)cc1,AC50,[1],89.1 µM (active)
same,outcome,[2],inactive
same,AC50,[3],88.9 µM (active)
same,outcome,[4],inactive
same,AC50,[5],81.6 µM (active)
same,outcome,[6],inactive
same,outcome,[7],inactive
same,outcome,[8],inactive
same,outcome,[9],inactive
same,outcome,[10],inactive
same,outcome,[11],inactive
same,outcome,[12],inactive
same,outcome,[13],inactive
same,outcome,[14],inactive
same,outcome,[15],inactive
same,outcome,[16],inactive
same,outcome,[17],inactive
CN(C)C(=S)SSC(=S)N(C)C,AC50,[1],29.3 µM (active)
same,outcome,[1],inactive
same,outcome,[2],inactive
same,AC50,[3],77 µM (active)
same,outcome,[3],inactive
same,outcome,[4],inactive
same,outcome,[5],inactive
same,outcome,[6],inactive
same,outcome,[7],inactive
same,outcome,[8],inactive
same,outcome,[9],inactive
same,outcome,[10],inactive
same,outcome,[11],inactive
same,outcome,[12],inactive
same,outcome,[13],inactive
same,outcome,[14],inactive
same,outcome,[15],inactive
same,outcome,[18],inactive
same,outcome,[16],inactive
same,outcome,[17],inactive
CCOC(=O)CC(SP(=S)(OC)OC)C(=O)OCC (stereo not given),outcome,[1],inactive
same,outcome,[2],inactive
same,outcome,[3],inactive
same,outcome,[4],inactive
same,outcome,[5],inactive
same,AC50,[6],37.4 µM (active)
same,AC50,[7],34.6 µM (active)
same,AC50,[8],38.7 µM (active)
same,AC50,[9],38.1 µM (active)
same,AC50,[10],33.7 µM (active)
same,outcome,[11],inactive
same,AC50,[12],37 µM (active)
same,outcome,[13],inactive
same,AC50,[14],32 µM (active)
same,AC50,[15],34 µM (active)
same,outcome,[17],inactive
COC(=O)c1ccccc1C(=O)OC,outcome,[1],inactive
same,outcome,[2],inactive
same,outcome,[3],inactive
same,outcome,[4],inactive
same,outcome,[5],inactive
same,outcome,[6],inactive
same,outcome,[7],inactive
same,outcome,[8],inactive
same,outcome,[9],inactive
same,outcome,[10],inactive
same,outcome,[11],inactive
same,outcome,[12],inactive
same,outcome,[13],inactive
same,outcome,[14],inactive
same,outcome,[15],inactive
same,outcome,[16],inactive
same,outcome,[17],inactive

# — PubChem BioAssay (EPA / NIEHS)
